FAS-TE inh: FAS thioesterase domain inhibitors, primary screen, biochemical, fluorescence intensity, uHTS; AID 602261, 2012; hit rate 0.67% among 360,000; recombinant FAS-TE, OMFH fluorogenic substrate, fluorescence endpoint; Fatty acid synthase (Homo sapiens), P49327; inhibition, % at 15 µM;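 active = compounds whose normalised, plate-corrected inhibition of enzyme fluorescence in the single-dose primary screen is 50% or more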;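 also: 0% = DMSO with enzyme and 100% = substrate without enzyme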
CendR NRP1 mod: modulators of CendR peptide binding to NRP-1, primary screen, biochemical, fluorescence polarization, uHTS | FAM-RPARPAR peptide binding to NRP-1 | hit rate 0.85% among 360,000 | AID 602438, 2012 | Neuropilin-1 (Homo sapiens), O14786 | inhibition, % at 25 µM;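 active = inhibition or corrected inhibition above about 18%, plus a signal ratio from 0.5 to 1.5, limit read from the data, passing the limit was not always enough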
Myeloid diff 2: induction of myeloid progenitor differentiation, primary screen, cell-based, flow cytometry, MLPCN library; ER-HoxA9 myeloid progenitors, lysozyme-GFP differentiation; calls only at 10 µM; hit rate 1% among 360,000;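 active = normalized GFP-positive differentiation at or above the plate's own cutoff, the solvent-only control mean plus 3 SD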;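 also: cells exposed to compound for four days before flow analysis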
NadD inh: inhibitors of S. aureus NadD, primary screen, biochemical, colorimetric, uHTS | purified NadD enzyme, colorimetric absorbance read-out | inhibition, % at 20 µM | hit rate 0.78% among 360,000; in the data active = inhibition above about 26%
CRFBP-R2 block: antagonists of CRF-BP/CRF-R2 complex, primary screen, cell-based, HEK293, calcium dye fluorescence, uHTS. CRF-induced calcium fluorescence. inhibition, % at 11.8 µM. hit rate 0.59% among 350,000. AID 588475, 2011;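 active = inhibition of the ligand-induced calcium signal above about 50% at the single tested concentration, limit read from the data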
Starred values were filed as active, the others as inactive; i = inactive; / = no result shown; + = active, no number. Rows were chosen to be rich in hits. Some 3.6% of all compounds tested hit in one or more screens of this group.

SMILES	FAS-TE inh	CendR NRP1 mod	Myeloid diff 2	NadD inh	CRFBP-R2 block
CCOC(=O)c1ccc(N2CCN(C(=O)c3ccccc3)CC2)c(NC(=O)c2ccco2)c1	9	31*	i	-9	2
CC(O)C(NC(=O)OCc1ccccc1)C(=O)OCc1ccccc1 (stereo not drawn)	5	-1	i	-4	2
Cc1ccc(Cc2c(-c3ccc(C)cc3)nc3ccc(Br)cn23)cc1	8	-19	i	11	-14
Cc1ccc2nc(N3CCN(S(=O)(=O)c4ccc5c(c4)OCCO5)CC3)c(C#N)cc2c1	37	-22	i	17	-24
O=C(NCCc1ccccc1)c1cccc2c1C(=O)N(C1CCCCC1)C2	29	3	i	-2	15
O=S(Cc1cc(Sc2ccccc2)nc(-c2ccccc2)n1)c1ccccc1 (stereo not drawn)	25	2	i	-2	8
O=C(Cn1cnc2ccccc2c1=O)N/N=C/c1ccc(Br)cc1	-2	23*	i	3	1
COc1cc(C#Cc2c(-c3ccccc3)n(C)c3ccccc23)cc(OC)c1	27	-2	i	-5	51*
CN1C(=O)[C@H]2[C@@H](/C=C/c3ccccc3)N3C(=O)CN(Cc4ccccn4)C(=O)[C@@]3(Cc3ccccc3)[C@H]2C1=O	-10	29*	i	2	6
CCc1cccc(CC)c1-n1c(SCC(=O)N2CCCc3ccccc32)nc(O)cc1=O	-4	12	i	9	23
CN1C(=CC=C2C=C(I)C(=O)C(I)=C2)C(C)(C)c2ccccc21	-15	-53	i	13	5
CCN(C[C@H]1N[C@@](CC)(C(=O)OC)[C@H]2C(=O)N(C)C(=O)[C@@H]12)S(=O)(=O)c1ccc(OC)cc1	-12	28*	i	4	10
Oc1c(Br)cc(Br)cc1CNc1cccc2cccnc12	10	-3	i	57*	-11
Cc1cc(C)cc(N(C(=O)CNC(=O)c2ccco2)C(C(=O)NC2CCCCC2)c2ccncc2)c1 (stereo not drawn)	-1	22*	i	-6	14
CC(=O)c1ccc(N2CCN(C(=O)c3ccc(Cn4c(=S)[nH]c5ccc(N6CCOCC6)cc5c4=O)cc3)CC2)cc1	45	-21	i	11	-4
CCn1cc(CNC(=O)c2cc(-c3cc(OC)ccc3OC)nc3ccccc23)c(C)n1	-9	-6	i	5	22
O=C(Nc1ccc(Cl)c(S(=O)(=O)N2CCCC2)c1)c1cc(=O)[nH]c2ccccc12	0	4	i	3	-3
N#Cc1ccc(COC(=O)c2cnc(Cl)c(Cl)c2)cc1	24	25*	i	-7	13
Cc1ccc(C(C(=O)NC2CCCCC2)N(Cc2ccco2)C(=O)C2COc3ccccc3O2)o1 (stereo not drawn)	13	-1	i	2	8
COc1cccc(C(C)(O)c2nc(-c3cc(F)cc(F)c3)cs2)c1 (stereo not drawn)	28	-6	i	-3	/
C[C@]12CC[C@H]3C(=CCc4cc(O)ccc43)[C@@H]1CCC2=O	5	-8	+	-4	-4
CCOC(=O)CSc1nc(=O)n2cccc(C)c2n1	0	-1	i	0	-23
O=C(c1cccc(S(=O)(=O)N2CCCCC2)c1)N1CCc2ccccc21	19	32*	i	-5	-10
COc1ccc(S(=O)(=O)NC(C)C(=O)Nc2ccc3c(c2)OCO3)cc1OC (stereo not drawn)	-6	17*	i	-2	1
CC(C)=CC(O)C/C(C)=C/COc1ccc2ccc(=O)oc2c1 (stereo not drawn)	1	26*	i	0	11
CC(Oc1ccc2c3c(c(=O)oc2c1)CCC3)C(=O)NC1CCN(Cc2ccccc2)CC1 (stereo not drawn)	3	18*	i	-8	-26
CCCCCCCCN1C(=O)[C@H](CC(=O)NCCCN2CCCC2=O)C[C@@]2(C(=O)OC)CCCCC=C12	-6	29*	i	-10	/
Cc1nn(C(C)C(=O)NCCc2cccs2)c(=O)c2nn(-c3ccccc3)c(C)c12 (stereo not drawn)	-5	14	i	1	-2
C[C@H]1CN([C@@H](C)CO)C(=O)Cc2cc(NS(C)(=O)=O)ccc2O[C@@H]1CN(C)Cc1ccc(Cl)c(Cl)c1	5	-7	i	-14	55*
O=S1(=O)CC(N2CCSCC2)CN1Cc1cn(Cc2ccc(C(F)(F)F)cc2)nn1 (stereo not drawn)	-8	-2	i	1	/
